These results are taken from PubChem BioAssay (NCI).

Each structure is given as a SMILES string. This is part of a sample that, as a whole, favours compounds with a hit. Of some 79,000 tested, about 15% had one in any assay. A number with no mark means an inactive call. Calls of active or inactive are those of the source. No stated cut-off is given here; in the data, active means growth inhibition above about 70%; inactive means the rest.

Assay [1] is described as follows: NCI Yeast Anticancer Drug Screen. Data for the rad50 strain (AID 155).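 Further: 0% = growth of vehicle-only cultures of the same strain.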 The conditions noted are these: S. cerevisiae rad50 strain growth inhibition, stronger effect = higher value. The gist of the method: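 Compounds were tested on a yeast strain with an engineered DNA damage repair alteration; the reported value is growth inhibition normalised to vehicle treatment.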
Assay [2] can be described thus: NCI Yeast Anticancer Drug Screen. Data for the mec2-1 strain (AID 157). To be noted: S. cerevisiae mec2-1 strain, stronger effect = higher value. The gist of the method:
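Using mec2-1 yeast: add compound, measure growth, express inhibition versus vehicle-treated cultures.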

Assay [3] can be described thus: NCI Yeast Anticancer Drug Screen. Data for the sgs1 mgt1 strain (AID 161).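 Further: 0% = growth of cultures given vehicle only.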 The conditions noted are these: S. cerevisiae sgs1 mgt1 strain, stronger effect = higher value. The gist of the method:
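This yeast growth screen uses a strain with defined DNA-repair lesions; compound-treated growth is compared with vehicle-treated growth.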

Assay [4] in a line: NCI Yeast Anticancer Drug Screen. Data for the cln2 rad14 strain (AID 165).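 Further: 0% = growth equal to vehicle treated cultures.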 The conditions noted are these: S. cerevisiae cln2 rad14 strain, stronger effect = higher value. A digest of the protocol: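 Yeast strain cln2 rad14, bearing defects in cell cycle control and DNA repair, serves as the test system; values reflect growth inhibition compared with vehicle.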
The nature of assay [5]: NCI Yeast Anticancer Drug Screen. Data for the bub3 strain (AID 167). The conditions noted are these: S. cerevisiae bub3 mutant strain, stronger effect = higher value. The gist of the method:
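Growth of a checkpoint-deficient yeast mutant is measured after compound exposure. Values represent inhibition relative to vehicle.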

Assay [6] can be described thus: NCI Yeast Anticancer Drug Screen. Data for the mlh1 rad18 strain (AID 175). To be noted: S. cerevisiae mlh1 rad18 strain growth inhibition, stronger effect = higher value. A digest of the protocol:
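Steps: expose repair-defective yeast to compound; measure growth; express inhibition against vehicle-treated controls.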

[7] abbreviates: at 5.0 µM (retest, dose inferred, filed as 0.5).
Setting [8] is: at 50.0 µM (retest, dose inferred, filed as 5.0).

With `CC1OC(OC2C(OC3CCC4(C)C(CCC5(C)C4CC=C4C6CC(C)(C)CCC6(CO)C(O)CC45C)C3(C)C)OC(C(=O)O)C(OC3OC(COC4OC(CO)C(O)C(O)C4O)C(O)C(O)C3O)C2O)C(O)C(O)C1O` (configuration not stated), the growth inhibition in assay [1] (setting [7]) is -21%; in assay [1] (setting [8]), 99% (active); in assay [1] (at 50.0 µM), 92.7% (active); in assay [2] (setting [7]), -22%; in assay [2] (setting [8]), 100% (active); in assay [2] (at 50.0 µM), 94.2% (active). In addition, the growth inhibition was -14% in assay [3] (setting [7]); 98% (active) in assay [3] (setting [8]); 94.4% (active) in assay [3] (at 50.0 µM); 15% in assay [4] (setting [7]); 99% (active) in assay [4] (setting [8]); 92.5% (active) in assay [4] (at 50.0 µM). Besides, the growth inhibition in assay [5] (setting [7]) is -9%; in assay [5] (setting [8]), 99% (active); in assay [5] (at 50.0 µM), 93.4% (active); in assay [6] (setting [7]), 9%; in assay [6] (setting [8]), 99% (active); in assay [6] (at 50.0 µM), 93.5% (active).
As for `O=C(O)CSc1nc(-c2ccccc2)c(-c2ccccc2)n1-c1ccccn1`, the growth inhibition in assay [1] (setting [7]) is 1%; in assay [1] (setting [8]) it was 5%; in assay [1] (at 50.0 µM), 76.2% (active); in assay [2] (setting [7]) it was -6%; in assay [2] (setting [8]), -10%; in assay [2] (at 50.0 µM), 40.5%. Also, the growth inhibition was -12% in assay [3] (setting [7]); 4% in assay [3] (setting [8]); 82.8% (active) in assay [3] (at 50.0 µM); 18% in assay [4] (setting [7]); 4% in assay [4] (setting [8]); 61.8% in assay [4] (at 50.0 µM). Moreover, the growth inhibition was -13% in assay [5] (setting [7]); -9% in assay [5] (setting [8]); 47.4% in assay [5] (at 50.0 µM); 8% in assay [6] (setting [7]); 6% in assay [6] (setting [8]); 11.2% in assay [6] (at 50.0 µM).
With `C[Si](C)(c1ccccc1)C1CC(=O)CC(=O)C1`, the growth inhibition in assay [1] (setting [7]) was 41%; in assay [1] (setting [8]) it was 54%; in assay [1] (at 50.0 µM) it was 49.9%; in assay [2] (setting [7]), 26%; in assay [2] (setting [8]), 65%; in assay [2] (at 50.0 µM) it was 55.2%. Besides, the growth inhibition in assay [3] (setting [7]) is 47%; in assay [3] (setting [8]) it was 50%; in assay [3] (at 50.0 µM) it was 69.5%; in assay [4] (setting [7]), 29%; in assay [4] (setting [8]), 39%; in assay [4] (at 50.0 µM), 65.1%. Moreover, the growth inhibition in assay [5] (setting [7]) was 38%; in assay [5] (setting [8]), 53%; in assay [5] (at 50.0 µM), 56%; in assay [6] (setting [7]), 44%; in assay [6] (setting [8]), 63%; in assay [6] (at 50.0 µM), 48.8%.
With `CN(C)c1ccc(N=Nc2cccc3ccccc23)cc1`, the growth inhibition in assay [1] (setting [7]) was 8%; in assay [1] (setting [8]) it was 75% (active); in assay [1] (at 50.0 µM) it was 34%; in assay [2] (setting [7]) it was 3%; in assay [2] (setting [8]), 89% (active); in assay [2] (at 50.0 µM), 0.15%. The growth inhibition in assay [3] (setting [7]) is 10%; in assay [3] (setting [8]) it was 85% (active); in assay [3] (at 50.0 µM), 4.3%; in assay [4] (setting [7]), 1%; in assay [4] (setting [8]), 51%; in assay [4] (at 50.0 µM), 50.2%. The growth inhibition in assay [5] (setting [7]) was -5%; in assay [5] (setting [8]), 88% (active); in assay [5] (at 50.0 µM), -5.65%; in assay [6] (setting [7]) it was -6%; in assay [6] (setting [8]), 42%; in assay [6] (at 50.0 µM), 12.5%.
Regarding `CC(C)(C)C(=O)/C=C/c1ccc2ccccc2n1`, the growth inhibition in assay [1] (setting [7]) was -135%; in assay [1] (setting [8]), -119%; in assay [1] (at 50.0 µM), 44.4%; in assay [2] (setting [7]), -48%; in assay [2] (setting [8]), -51%; in assay [2] (at 50.0 µM) it was 51.1%. Besides, the growth inhibition in assay [3] (setting [7]) is -62%; in assay [3] (setting [8]) it was -35%; in assay [3] (at 50.0 µM), 34.5%; in assay [4] (setting [7]), -66%; in assay [4] (setting [8]), -75%; in assay [4] (at 50.0 µM), 8.6%. Moreover, the growth inhibition in assay [5] (setting [7]) was -67%; in assay [5] (setting [8]), -73%; in assay [5] (at 50.0 µM), 34.1%; in assay [6] (setting [7]), -126%; in assay [6] (setting [8]), -120%; in assay [6] (at 50.0 µM) it was 77.8% (active).
For the molecule `O=c1cccccc1O`, the growth inhibition is 14% in assay [1] (setting [7]); 97% (active) in assay [1] (setting [8]); 90.4% (active) in assay [1] (at 50.0 µM); 4% in assay [2] (setting [7]); 100% (active) in assay [2] (setting [8]); 91.7% (active) in assay [2] (at 50.0 µM). Moreover, the growth inhibition in assay [3] (setting [7]) was 8%; in assay [3] (setting [8]), 99% (active); in assay [3] (at 50.0 µM) it was 93.3% (active); in assay [4] (setting [7]) it was 16%; in assay [4] (setting [8]), 62%; in assay [4] (at 50.0 µM), 85.7% (active). The growth inhibition is 26% in assay [5] (setting [7]); 97% (active) in assay [5] (setting [8]); 91.5% (active) in assay [5] (at 50.0 µM); 13% in assay [6] (setting [7]); 98% (active) in assay [6] (setting [8]); 81.1% (active) in assay [6] (at 50.0 µM).
For the molecule `C[CH2][Sn]([CH2]C)([O]C(=O)c1c(F)cccc1F)[O][Sn]([CH2]C)([CH2]C)[O]C(=O)c1c(F)cccc1F`, the growth inhibition is 40% in assay [1] (setting [7]); 89% (active) in assay [1] (setting [8]); 81.3% (active) in assay [1] (at 50.0 µM); 34% in assay [2] (setting [7]); 95% (active) in assay [2] (setting [8]); 81.8% (active) in assay [2] (at 50.0 µM). For the same molecule, the growth inhibition in assay [3] (setting [7]) is 36%; in assay [3] (setting [8]), 95% (active); in assay [3] (at 50.0 µM) it was 83.2% (active); in assay [4] (setting [7]), 28%; in assay [4] (setting [8]) it was 84% (active); in assay [4] (at 50.0 µM) it was 72.4% (active). Also, the growth inhibition in assay [5] (setting [7]) is 45%; in assay [5] (setting [8]), 72% (active); in assay [5] (at 50.0 µM), 78.5% (active); in assay [6] (setting [7]), 44%; in assay [6] (setting [8]) it was 93% (active); in assay [6] (at 50.0 µM), 78.2% (active).
Regarding `N#C/C(=C\c1c(Cl)cccc1Cl)c1nc2ccccc2[nH]1`, the growth inhibition in assay [1] (setting [7]) is 38%; in assay [1] (setting [8]), 97% (active); in assay [1] (at 50.0 µM), 87.7% (active); in assay [2] (setting [7]) it was 22%; in assay [2] (setting [8]) it was 99% (active); in assay [2] (at 50.0 µM) it was 90.2% (active). Further, the growth inhibition is 33% in assay [3] (setting [7]); 99% (active) in assay [3] (setting [8]); 90.6% (active) in assay [3] (at 50.0 µM); 23% in assay [4] (setting [7]); 98% (active) in assay [4] (setting [8]); 88.9% (active) in assay [4] (at 50.0 µM). Further, the growth inhibition in assay [5] (setting [7]) is 35%; in assay [5] (setting [8]), 98% (active); in assay [5] (at 50.0 µM), 91.5% (active); in assay [6] (setting [7]), 42%; in assay [6] (setting [8]), 98% (active); in assay [6] (at 50.0 µM), 88.8% (active).
On to `CCOC(=O)c1cc2c(nc1N)/C(=C/c1ccccc1)CCCC2`, for which the growth inhibition in assay [1] (setting [7]) is 39%; in assay [1] (setting [8]) it was 95% (active); in assay [1] (at 50.0 µM), -24.4%; in assay [2] (setting [7]), 31%; in assay [2] (setting [8]), 96% (active); in assay [2] (at 50.0 µM) it was -34.6%. Besides, the growth inhibition was 34% in assay [3] (setting [7]); 96% (active) in assay [3] (setting [8]); -29.2% in assay [3] (at 50.0 µM); 19% in assay [4] (setting [7]); 80% (active) in assay [4] (setting [8]); -15.4% in assay [4] (at 50.0 µM). Besides, the growth inhibition is 42% in assay [5] (setting [7]); 97% (active) in assay [5] (setting [8]); -11.4% in assay [5] (at 50.0 µM); 37% in assay [6] (setting [7]); 95% (active) in assay [6] (setting [8]); -21.1% in assay [6] (at 50.0 µM).
